Data on 24 molecules can be found in PubChem BioAssay (Tox21).

The structures appear in SMILES notation. Values joined by “and” are separate entries in the source; they are usually repeats but may differ in a detail not shown here. Identical values can stand only once. Inconclusive results are not listed. Some compounds were tested as several samples or in several runs, with calls that do not always agree. Active and inactive are the calls of the source. Unless noted, the call rests on the fitted dose curve; in most records, active means well fitted curve in the direction sought with a large enough effect in the repeat runs; inconclusive means weak or mixed curves; inactive means no such curve, though single readings can be large; an effect the other way counts as inactive or inconclusive.

Assay [1] can be described thus: qHTS assay to identify small molecule agonists of the hypoxia (HIF-1) signaling pathway - cell viability counter screen (AID 1224844; calls by dose curve; further: nearly all actives have a fitted effect of over 50% in size; further: potency means the concentration at half of the fitted maximal effect). The gist of the method: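 HRE-bla ME-180 cells in medium with 0.5% dialyzed FBS were preincubated 5 hrs at 37C, exposed to compounds for 17 hrs, then viability was read as CellTiter-Glo luminescence after 30 min at room temperature, in the reporter wells.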
(qHTS replaces the single test concentration by a dilution series.)

Assay [2] in a line: qHTS assay to identify small molecule agonists of H2AX (AID 1224845; active means well fitted activation curve with a large enough effect in the signal ratio in the repeat runs, not every such curve was filed as active; the % refers to the signal ratio). The gist of the method:
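Wild-type CHO-K1 cells, plated overnight, exposed 3hr at 37C to 15 concentrations (0.76% DMSO final). Lysed, then HTRF anti-pH2AX (S139) cryptate and anti-H2AX-d2 antibodies, 24 hr room temperature; 665/620 nm emission read.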

Assay [3] in a line: qHTS assay to identify small molecule agonists of the hypoxia (HIF-1) signaling pathway (AID 1224846; active means well fitted activation curve with a large enough effect in the signal ratio in the repeat runs, not every such curve was filed as active; the % refers to the signal ratio). The method, boiled down:
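HRE-bla ME-180 cells (beta-lactamase reporter under hypoxia response element) were plated at 2,000 cells/well in medium with 0.5% dialyzed FBS, rested 5 hrs, then given compounds in DMSO for 17 hrs at 37C, 5% CO2. Reporter induction was read with CCF4-AM FRET substrate.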

Assay [4] in a line: qHTS assay to identify small molecule agonists of H2AX - cell viability counter screen (AID 1224847; calls by dose curve; further: nearly all actives have a fitted effect of over 30% in size; further: potency means the concentration at half of the fitted maximal effect; on activity change, negative = cytotoxicity: top concentration of the series differs between compounds). The method, boiled down:
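Viability of CHO-K1 (wild type) cells after 3 hr compound exposure was measured by CellTiter-Glo luminescence.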

Assay [5] is described as follows: qHTS RealTime-Glo MT Cell Viability Assay in HepG2 cells - 24 hour (AID 1224867). Further: nearly all actives have a fitted effect of over 50% in size. The method, boiled down:
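Tox21 10K library screened in qHTS format on HepG2 cells carrying RealTime-Glo reagents. Compounds were added after a 5 h preincubation, and the luminescent signal from continuous culture was measured repeatedly during 40 h treatment.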

The nature of assay [6]: qHTS RealTime-Glo MT Cell Viability Assay in HEK293 cells - 32 hour (AID 1224868). Further: nearly all actives have a fitted effect of over 50% in size. Further: potency means the concentration at half of the fitted maximal effect. On activity change, negative = cytotoxic: top concentration of the series differs between compounds. The gist of the method: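 Luminescence generated by NanoLuc from substrate produced by living HEK293 cells served as the viability signal. Each value reflects the reading at its stated time point during continuous 40 h compound exposure at 37 C.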
A short description of assay [7]: A CellTox Green Cytotoxicity Assay to monitor cytotoxicity in HEK293 cells - 0 hour (AID 1224869). Further: nearly all actives have a fitted effect of over 50% in size. The method, boiled down:
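HEK293 cells premixed with CellTox Green dye were seeded at 600 cells/well and left 5 h at 37 C/5% CO2 before pin transfer of 23 nL compound in DMSO. Fluorescence from dye bound to dead-cell DNA was read during 40 h treatment.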

Assay [8] in a line: qHTS RealTime-Glo MT Cell Viability Assay in HepG2 cells - 40 hour (AID 1224870). Further: nearly all actives have a fitted effect of over 50% in size. Further: potency means the concentration at half of the fitted maximal effect. The gist of the method:
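HepG2 cells (600/well) mixed with RealTime-Glo MT reagent, settled 5 h at 37 C/5% CO2 before compound addition. Nonlytic NanoLuc luminescence from viable-cell prosubstrate reduction read repeatedly during 40 h treatment at 37 C.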
On the % scale 0 is the no-effect control and ±100 the full control effect.

As for `CC(=O)Nc1ccc2c(c1)Cc1cc(NC(C)=O)ccc1-2`, the Potency entry in assay [1], in assay [2], in assay [4], in assay [5], in assay [6] and in assay [7] was “inactive” throughout. The Potency result in assay [8] was “inactive”. Moreover, the call in assay [3] was inactive.
Turning to `Nc1cc([N+](=O)[O-])ccc1C(=O)O`, the Potency entry in assay [1], in assay [2], in assay [4], in assay [5], in assay [6] and in assay [7] was “inactive” throughout. Moreover, in assay [8], the Potency result was “inactive”. In addition, the molecule was classed as inactive in assay [3].
Turning to `Cc1ccc2c(c1)C(=O)OC2=O`, the Potency result in assay [1], in assay [2], in assay [4], in assay [5], in assay [6] and in assay [7] was “inactive” each time. Also, the Potency result in assay [8] was “inactive”. In assay [3], the call was inactive.
Consider `CC1(C)C(C=C(Cl)Cl)C1C(=O)OCc1cccc(Oc2ccccc2)c1` (stereo unspecified), for which the Potency result in assay [1], in assay [2], in assay [4], in assay [5], in assay [6] and in assay [7] was “inactive” each time. For the same molecule, the Potency entry in assay [8] was “inactive”. In addition, in assay [3], the result was inactive.
Consider `CC(C)(C)c1cccc(C(C)(C)C)c1O`, for which the Potency in assay [1] is 53.7 µM (active) and inactive; in assay [6], 24 µM (active) and inactive. In addition, the Potency result in assay [2], in assay [4], in assay [5], in assay [7] and in assay [8] was “inactive” throughout. The molecule was called inactive in assay [3].
For the molecule `COc1ccc2nc(N)sc2c1`, the Potency result in assay [1], in assay [2], in assay [4], in assay [5], in assay [7] and in assay [8] was “inactive” each time. Besides, the molecule was classed as inactive in assay [3]. In addition, the Potency entry in assay [6] is “inactive and 2.19 µM (active)”.
In the case of `CC(=O)O[C@]1(C(C)=O)CC[C@H]2[C@@H]3C=C(Cl)C4=CC(=O)CC[C@]4(C)[C@H]3CC[C@@]21C`, the Potency result in assay [1], in assay [2], in assay [5], in assay [7] and in assay [8] was “inactive” each time. Further, the outcome in assay [3] was inactive. Moreover, the Potency in assay [4] is 101 µM (active) and inactive; in assay [6], 19.5 µM (active).
In the case of `CCC(Cc1c(I)cc(I)c(N)c1I)C(=O)O` (stereo unspecified), the Potency in assay [1] was 42.3 µM (active) and 15.1 µM (active). Besides, the Potency result in assay [2], in assay [4], in assay [5], in assay [6], in assay [7] and in assay [8] was “inactive” each time. Further, in assay [3], the outcome was inactive.
Consider `CN(C)C`, for which the Potency entry in assay [1], in assay [2], in assay [4], in assay [5], in assay [6] and in assay [7] was “inactive” in each case. For the same molecule, the Potency result in assay [8] is “inactive”. For the same molecule, the molecule was classed as inactive in assay [3].
In the case of `C=CCNCC=C`, the Potency result in assay [1], in assay [2], in assay [4], in assay [5], in assay [6] and in assay [7] was “inactive” in each case. The Potency entry in assay [8] was “inactive”. In addition, the result in assay [3] was inactive.
In the case of `O=[Se](O)O`, the Potency entry in assay [1], in assay [2], in assay [4] and in assay [7] was “inactive” throughout. For the same molecule, the molecule was called inactive in assay [3]. For the same molecule, in assay [5], the activity change, negative = cytotoxicity is -0.447% [at 15.8 µM] (inactive). Moreover, the Potency was 19.5 µM (active) in assay [6] and 21.9 µM (active) in assay [8]. Moreover, the activity change, negative = cytotoxic in assay [8] was 2.31% [at 15.8 µM] (inactive).
Consider `C=C[Si](OCCOC)(OCCOC)OCCOC`, for which the Potency result in assay [1], in assay [2], in assay [4], in assay [5], in assay [6] and in assay [7] was “inactive” each time. In addition, the Potency entry in assay [8] is “inactive”. Moreover, the molecule was called inactive in assay [3].
As to `OC[C@H]1O[C@@H]2O[C@H]3[C@H](O)[C@@H](O)[C@@H](O[C@H]4[C@H](O)[C@@H](O)[C@@H](O[C@H]5[C@H](O)[C@@H](O)[C@@H](O[C@H]6[C@H](O)[C@@H](O)[C@@H](O[C@H]7[C@H](O)[C@@H](O)[C@@H](O[C@H]1[C@H](O)[C@H]2O)O[C@@H]7CO)O[C@@H]6CO)O[C@@H]5CO)O[C@@H]4CO)O[C@@H]3CO`, the Potency entry in assay [1], in assay [2], in assay [4], in assay [5], in assay [6] and in assay [7] was “inactive” each time. For the same molecule, in assay [8], the Potency result is “inactive”. Further, the call in assay [3] was inactive.
With `CC(=O)OC(C)C`, the Potency result in assay [1], in assay [2], in assay [4], in assay [5], in assay [6] and in assay [7] was “inactive” in each case. Besides, in assay [8], the Potency entry is “inactive”. Further, the molecule was classed as inactive in assay [3].
Turning to `Brc1nc2ccccc2s1`, the Potency result in assay [1], in assay [2], in assay [4], in assay [6], in assay [7] and in assay [8] was “inactive” throughout. For the same molecule, in assay [3], the result was inactive.
As to `CCC(=O)O[C@H]1[C@H](O[C@@H]2[C@@H](C)[C@H](O[C@H]3C[C@@](C)(OC)[C@@H](O)[C@H](C)O3)[C@@H](C)C(=O)O[C@H](CC)[C@@](C)(O)[C@H](O)[C@@H](C)C(=O)[C@H](C)C[C@@]2(C)O)O[C@H](C)C[C@@H]1N(C)C`, in assay [1], the Potency is 25.8 µM (active) and inactive. In addition, the Potency entry in assay [2], in assay [4], in assay [5], in assay [6], in assay [7] and in assay [8] was “inactive” each time. Besides, in assay [3], the call was inactive.
On to `O=Cc1ccccc1C=O`, for which the Potency result in assay [1], in assay [2], in assay [4], in assay [5], in assay [6] and in assay [7] was “inactive” throughout. Further, the call in assay [3] was inactive. The Potency in assay [8] was 38.9 µM (active) and inactive.
As to `CCCN1C=CN(C)C1`, the Potency result in assay [1], in assay [2], in assay [4], in assay [5], in assay [6] and in assay [7] was “inactive” in each case. Moreover, the Potency entry in assay [8] was “inactive”. For the same molecule, the result in assay [3] was inactive.
Turning to `CCC/C=C/C=O`, the Potency entry in assay [1], in assay [2], in assay [4], in assay [5], in assay [6] and in assay [7] was “inactive” each time. Moreover, in assay [8], the Potency result is “inactive”. The call in assay [3] was inactive.
In the case of `C=CCCCCCCCCCC`, the Potency entry in assay [1], in assay [2], in assay [4], in assay [5], in assay [6] and in assay [7] was “inactive” throughout. The Potency result in assay [8] was “inactive”. Besides, in assay [3], the call was inactive.
As to `Cc1ccc(C)c(O)c1`, the Potency entry in assay [1], in assay [2], in assay [4], in assay [5], in assay [6] and in assay [7] was “inactive” each time. Moreover, the Potency result in assay [8] is “inactive”. In addition, the outcome in assay [3] was inactive.
Turning to `COC(=O)c1ccc(C)cc1`, the Potency entry in assay [1], in assay [2], in assay [4], in assay [6], in assay [7] and in assay [8] was “inactive” each time. Moreover, the molecule was called inactive in assay [3].
As to `COC(=O)CC(=O)OC`, the Potency entry in assay [1], in assay [2], in assay [4], in assay [5], in assay [6] and in assay [7] was “inactive” in each case. The Potency result in assay [8] was “inactive”. Further, the call in assay [3] was inactive.
In the case of `O=C(O)CCCC(=O)O`, the Potency result in assay [1], in assay [2], in assay [4], in assay [5], in assay [6] and in assay [7] was “inactive” throughout. Besides, the Potency result in assay [8] is “inactive”. Further, the outcome in assay [3] was inactive.
